Experimental data published in the supplement of paper PMC11555231.

Molecular target: PADI4, Q9UM07
Experiment: log2 enrichment score relative to parent PADI4_3 peptide (binding to PADI4); higher = tighter binding than parent
Conditions: CaCl2: 10 mM
In short: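 Sequencing of input and eluted pools from a single triplicate round gave log2 enrichment (bound over input), expressed relative to parent as a mean with standard deviation. The NNK-randomised cyclic peptide mRNA-display library carried a C-terminal HA tag and had methionine reassigned to N-methyl-alanine. Selection was against bead-immobilised biotinylated His-tagged human PADI4 (100 nM) in HEPES/NaCl buffer with 10 mM CaCl2, DTT, Tween and blockers, washed over 10–12 h at RT.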

Chain of PADI4, Q9UM07 (Q9UM07 whole entry): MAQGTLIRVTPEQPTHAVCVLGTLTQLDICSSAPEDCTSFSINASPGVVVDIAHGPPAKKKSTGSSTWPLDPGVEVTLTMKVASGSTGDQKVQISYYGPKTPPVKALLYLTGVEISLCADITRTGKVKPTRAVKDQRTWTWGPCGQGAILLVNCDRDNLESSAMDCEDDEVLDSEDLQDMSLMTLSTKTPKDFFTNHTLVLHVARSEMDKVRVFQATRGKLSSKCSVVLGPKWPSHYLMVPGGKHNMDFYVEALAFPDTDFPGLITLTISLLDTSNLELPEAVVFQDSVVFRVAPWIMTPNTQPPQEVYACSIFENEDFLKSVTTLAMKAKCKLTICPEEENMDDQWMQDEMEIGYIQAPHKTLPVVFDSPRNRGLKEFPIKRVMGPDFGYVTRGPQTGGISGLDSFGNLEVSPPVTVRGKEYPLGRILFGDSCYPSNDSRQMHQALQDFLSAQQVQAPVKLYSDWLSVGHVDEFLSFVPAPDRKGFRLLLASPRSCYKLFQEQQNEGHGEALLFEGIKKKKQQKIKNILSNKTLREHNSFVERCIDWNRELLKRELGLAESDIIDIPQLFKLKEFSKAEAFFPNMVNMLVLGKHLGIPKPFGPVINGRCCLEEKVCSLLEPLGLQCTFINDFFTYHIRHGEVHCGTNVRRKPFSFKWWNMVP

| Binder | log2 enrichment score |
| --- | --- |
| YRDHHYRHPTYCG [PADI4_3_K10T K10T] | 0.237 |
| YRDHHTRHPKYCG [PADI4_3_Y6T Y6T] | -2.52 |
| YRSHHYRHPKYCG [PADI4_3_D3S D3S] | -3.9 |
| YRDTHYRHPKYCG [PADI4_3_H4T H4T] | -3.53 |
| YTDHHYRHPKYCG [PADI4_3_R2T R2T] | -1.69 |
| YRDHHYRHTKYCG [PADI4_3_P9T P9T] | -1.92 |
| YRDHHYTHPKYCG [PADI4_3_R7T R7T] | -1.3 |
| YRTHHYRHPKYCG [PADI4_3_D3T D3T] | -3.58 |
| YRDHHYRHPKTCG [PADI4_3_Y11T Y11T] | -3.95 |
| YRDHTYRHPKYCG [PADI4_3_H5T H5T] | -3.62 |
| YRDHHYRTPKYCG [PADI4_3_H8T H8T] | -3.89 |
| YRDSHYRHPKYCG [PADI4_3_H4S H4S] | -2.9 |
